# PubChem BioAssay
# Several values for one entry are separate records, joined by “and”; a condition that tells them apart may be missing. Identical values can stand only once. Activity calls are given as the source filed them.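 The calls were made as follows, unless noted: active = compound that reduces growth-factor-driven endothelial tube area in a mixed cell culture, no cutoff stated; inactive = the rest.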
# Assays:
# [1] = Wnt pathway potentiators raising nuclear beta-catenin – imaging, WNT3A-conditioned medium, mouse C2C12, NPC library, primary screen (AID 1117326; in the data active = nuclear beta-catenin stimulation mostly above about 4.2%, no sharp cut-off; inactive = mostly below about 10%); conditions: stronger effect = higher value
# [2] = stimulators of insulin release from INS-1E, primary screen, cell-based, 5 mM glucose, NPC library (AID 1117329;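 active = compound raises insulin release from rat beta cells at 5 mM glucose, no numeric limit stated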); conditions: rat INS-1E insulin secretion, at 10 µM, stronger effect = higher value
# [3] = growth inhibition of GSK3B-pretreated HCT116 cells – cell-based, CellTiter-Glo, 0.2 to 20 µM (AID 1117336;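 active = compounds lowering colon cancer cell viability after pretreatment blocking the GSK3B kinase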); conditions: HCT116 viability after GSK3B inhibitor, at 20 µM, stronger effect = higher value
# [4] = inhibition of endothelial tube formation, primary screen, imaging, VEGF stimulated, CD31 staining, tube area, NPC library (AID 1117340); conditions: VEGF-stimulated ADSC/ECFC co-culture, at 10 µM, stronger effect = higher value
# [5] = GLP1 release stimulators, primary, NCI-H716, NPC library (AID 1117341;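 active = compound raises GLP1 secretion from the human gut endocrine cells, with no numeric limit stated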); conditions: NCI-H716 cells, at 10 µM, stronger effect = higher value
# [6] = HCT116 colon cancer cell growth inhibition, primary screen, CellTiter-Glo luminescence, NPC library (AID 1117342;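 active = compounds that lower survival of HCT116 colon cancer cells in the luminescence readout, no numeric limit stated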); conditions: at 20 µM (top of the series)
# [7] = reduced SW480 viability measured with CellTiter-Glo, NPC library, primary (AID 1117343;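 active = compounds that lower viability of the colon cancer cells in the luminescence readout, with no numeric limit stated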); conditions: CellTiter-Glo luminescence; at 20 µM (top of the series) unless noted
# [8] = NPC library primary testing for decreased DLD-1 cell viability via CellTiter-Glo (AID 1117346;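 active = compounds that lower survival of DLD-1 colon cancer cells in the luminescence readout, no cutoff given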); conditions: DLD-1 viability, CellTiter-Glo luminescence; at 20 µM (top of the series)
# [9] = viability loss with induced miR-34 in A549 – imaging, A549 dox-inducible miR-34, nuclei and caspase counts, primary screen (AID 1347080;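 active = compounds whose cell count with miR-34 switched on is under 0.7 times the count with it off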); conditions: A549 miR-34 inducible, Hoechst nuclei count, 48 h
# [10] = MELAS cybrid and Rieske KO viability enhancers – cell-based, MELAS cybrids, Rieske KO mouse fibroblasts, CellTiter-Glo, primary screen (AID 1508586;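 active = mean z-score across replicates of 1.96 or higher in either the MELAS or the Rieske mutant cell line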;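 also: z relative to plate mean and SD of compound and empty wells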); conditions: low glucose
# [11] = P. berghei load reduction in hepatocytes – cell-based, HepG2, luciferase luminescence, HepG2 viability, primary screen (AID 624349; in the data active = parasite load remaining mostly below about 12%, no sharp cut-off; inactive = mostly above about 10%;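 also: 100% = mean of DMSO negative control wells on the same plate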); conditions: P. berghei liver stage in HepG2, luciferase luminescence, concentration not given here; parasite load remaining: stronger effect = lower value; viability: measured here: HepG2 viability without parasites
# [12] = target: NAD(+) hydrolase SARM1 (Homo sapiens) (UniProt Q6SZW1); test: blocking NAD cleavage by SARM1 SAM-TIR – cell lysate, NAD-Glo luminescence (AID 1508614;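 active = compound whose remaining NAD level is above about 45 nM, limit read from the data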;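 also: higher remaining NAD means stronger inhibition of SARM1 NADase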); conditions: SAM-TIR HEK293T lysate NADase, at 1 µM, stronger effect = higher value
# [13] = target: Mitogen-activated protein kinase 7 (Homo sapiens) (UniProt Q13164); test: Gal4-ERK5 driven luciferase induction – cell-based, HTS, primary screen (AID 1508626;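 active = luciferase signal above three times the same-plate solvent-only control wells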;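 also: luciferase driven by Gal4-ERK5 fusion binding five Gal4 sites before minimal TATA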); conditions: HeLa Gal4-ERK5 transactivation, 18 h, at 5 µM, stronger effect = higher value
# [14] = stronger effect = lower value, cell number ratio, induced over uninduced
# [15] = measured here: relative caspase fold change +Dox/-Dox
# [16] = measured here: total cells with miR-34 induction, stronger effect = lower value
# [17] = measured here: total cells without miR-34 induction
# [18] = MELAS cybrid survival, CellTiter-Glo 48 h, stronger effect = higher value
# [19] = Rieske KO mouse fibroblast survival, CellTiter-Glo 72 h
# Sequence of NAD(+) hydrolase SARM1 (Homo sapiens) (Q6SZW1 whole entry, looked up, the tested form may be a part): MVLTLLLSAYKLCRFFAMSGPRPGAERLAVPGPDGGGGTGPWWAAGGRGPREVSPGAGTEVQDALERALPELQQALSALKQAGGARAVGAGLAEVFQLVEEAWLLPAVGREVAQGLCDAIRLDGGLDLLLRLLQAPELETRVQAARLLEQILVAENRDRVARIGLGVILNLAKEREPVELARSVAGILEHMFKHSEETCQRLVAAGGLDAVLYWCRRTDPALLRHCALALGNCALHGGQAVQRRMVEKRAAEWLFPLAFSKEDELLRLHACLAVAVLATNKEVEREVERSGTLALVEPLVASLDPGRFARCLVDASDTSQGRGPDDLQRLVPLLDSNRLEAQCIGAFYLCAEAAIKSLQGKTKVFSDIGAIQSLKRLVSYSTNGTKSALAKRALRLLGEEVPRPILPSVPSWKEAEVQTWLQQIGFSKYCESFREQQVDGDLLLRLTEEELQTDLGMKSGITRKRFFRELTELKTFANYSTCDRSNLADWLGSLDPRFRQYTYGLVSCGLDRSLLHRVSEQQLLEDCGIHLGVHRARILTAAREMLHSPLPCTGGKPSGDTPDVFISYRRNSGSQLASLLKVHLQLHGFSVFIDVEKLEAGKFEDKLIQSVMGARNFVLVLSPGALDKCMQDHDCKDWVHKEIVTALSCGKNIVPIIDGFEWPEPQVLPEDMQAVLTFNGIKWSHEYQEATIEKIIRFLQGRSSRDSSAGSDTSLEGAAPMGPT
# Sequence of Mitogen-activated protein kinase 7 (Homo sapiens) (Q13164 whole entry, looked up, the tested form may be a part): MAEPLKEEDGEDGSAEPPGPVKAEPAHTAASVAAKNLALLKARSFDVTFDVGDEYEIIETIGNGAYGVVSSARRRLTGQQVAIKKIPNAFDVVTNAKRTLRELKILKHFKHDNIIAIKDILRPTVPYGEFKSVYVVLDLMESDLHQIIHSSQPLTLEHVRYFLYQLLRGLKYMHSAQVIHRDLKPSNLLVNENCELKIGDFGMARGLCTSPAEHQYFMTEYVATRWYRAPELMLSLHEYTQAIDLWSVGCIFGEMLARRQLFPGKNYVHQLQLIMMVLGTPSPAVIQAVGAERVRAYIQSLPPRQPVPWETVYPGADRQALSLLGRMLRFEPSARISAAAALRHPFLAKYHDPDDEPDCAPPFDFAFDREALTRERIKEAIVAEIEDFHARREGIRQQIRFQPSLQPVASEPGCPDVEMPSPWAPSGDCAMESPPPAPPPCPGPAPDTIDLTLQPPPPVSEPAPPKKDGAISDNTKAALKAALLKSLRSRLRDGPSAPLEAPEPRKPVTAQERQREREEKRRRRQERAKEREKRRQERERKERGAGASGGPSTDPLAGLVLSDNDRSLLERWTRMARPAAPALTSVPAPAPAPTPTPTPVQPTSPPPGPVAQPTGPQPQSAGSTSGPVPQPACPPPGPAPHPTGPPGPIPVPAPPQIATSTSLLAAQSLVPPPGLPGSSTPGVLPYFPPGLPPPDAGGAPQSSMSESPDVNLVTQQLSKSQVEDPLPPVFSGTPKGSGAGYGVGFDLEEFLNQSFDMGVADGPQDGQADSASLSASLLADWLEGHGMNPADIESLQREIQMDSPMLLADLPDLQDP
SMILES,nuclear beta-catenin stimulation ([1]; at 10 µM),"nuclear beta-catenin stimulation ([1]; stimulation, at 2 µM) [%]",insulin secretion stimulation [2],viability decrease [3],tube area decrease [4],GLP1 secretion stimulation [5],inhibition of viability [6],viability decrease (inhibition) [7],viability decrease (inhibition) [8],"fold change [9, 14]","fold change [9, 15]","cell count [9, 16]","cell count [9, 17]","z-score [10, 18]","z-score [10, 19]",parasite load remaining [11],viability [11] [%],remaining NAD [12],luciferase signal [13]
COc1cc(C=O)ccc1O,1.6% (inactive),0.8,0.7% (inactive),1.37% (inactive),1.2% (inactive),0.6% (inactive),-10.3% (inactive),49.1% (inactive),3.27% (inactive),0.931 (inactive),0.545,7990,8590,-0.504 (inactive),-0.136,,,,
O=C(O)Cc1cccc2ccccc12,-0.7% (inactive),0.6,-1.5% (inactive),-6.45% (inactive),0% (inactive),1.9% (inactive),12.9% (inactive),39.8% (inactive),-0.4% (inactive),0.971 (inactive),1.32,8040,8280,0.391 (inactive),-0.24,,,,
NCCC(O)(P(=O)(O)O)P(=O)(O)O,1.8% (inactive),-0.1,-3.4% (inactive),-16% (inactive),8.2% (inactive),1.4% (inactive),-1.9% (inactive),16.6% (inactive),-6.8% (inactive),0.878 (inactive),1.25,9450,10800,0.361 (inactive),-0.434,25.4% (inactive),75,,
COC(=O)C1=C(C#N)NC(C)=C(C(=O)OC(C)C)C1c1cccc([N+](=O)[O-])c1 (stereo not drawn),-1.3% (inactive),2.3,-0.1% (inactive),9.8% (inactive),9.9% (inactive),-3.9% (inactive),56.2% (active),65.8% (active),29.6% (active),0.976 (inactive),0.643,7820,8010,-0.465 (inactive) and 0.607 (inactive),0.162 and 0.638,,,,
COc1ccccc1O,-1.7% (inactive),2.4,2.9% (inactive),-10.4% (inactive),-0.8% (inactive),-3.6% (inactive),3% (inactive),1.3% (inactive),-5.1% (inactive),0.954 (inactive),1.02,10200,10700,0.215 (inactive) and 0.0947 (inactive),-0.0355 and -0.379,50.2% (inactive),93.5,10 nM (inactive),
Nc1c[n+](N2CCOCC2)no1,0.4% (inactive),-0.3,-1.7% (inactive),15.5% (inactive),-10.8% (inactive),-2.6% (inactive),-13.8% (inactive),66.6% (active),20.6% (inactive),,,,,,,,,,
O=C1NCCN1CCN1CCC(c2cn(-c3ccc(F)cc3)c3ccc(Cl)cc23)CC1,5.7% (inactive),0.1,5.2% (inactive),99.9% (active),100% (active),-1.3% (inactive),100% (active),103% (active),102% (active),,,,,-0.903 (inactive),0.239,,,,
Cc1ncc([N+](=O)[O-])n1C,1.7% (inactive),22.2,4.1% (inactive),38.9% (inactive),-11.6% (inactive),-0.5% (inactive),-2.3% (inactive),-12.5% (inactive),-4.4% (inactive),,,,,,,,,10 nM (inactive),
CCNC(=O)/C=C/c1cccc(Br)c1,0.9% (inactive),0.6,-2.3% (inactive),-9.75% (inactive),-15.1% (inactive),-0.7% (inactive),-8.7% (inactive),38% (inactive),15.1% (inactive),,,,,,,,,10 nM (inactive),
C[N+](C)(C)CC(O)CC(=O)[O-] (stereo not drawn),6.3% (inactive),2.6,3.9% (inactive),17.4% (inactive),0.3% (inactive),-1.8% (inactive),-0.3% (inactive),-12.1% (inactive),1.7% (inactive),,,,,,,,,10 nM (inactive),
CCOc1ccccc1OCC1CNCCO1 (stereo not drawn),0.4% (inactive),-0.3,1.75% (inactive),1.7% (inactive),-7% (inactive),-0.1% (inactive),32.4% (inactive),-7.1% (inactive),-5.4% (inactive),,,,,0.538 (inactive),-0.146,,,,
C[C@]1(Cn2ccnn2)[C@H](C(=O)O)N2C(=O)C[C@H]2S1(=O)=O,-1.1% (inactive),0.1,10.1% (inactive),-2.3% (inactive),-6% (inactive),1.9% (inactive),3.3% (inactive),17.8% (inactive),-1.5% (inactive),,,,,-0.126 (inactive),-0.0503,,,10 nM (inactive),
O=C(CCCl)NCCc1ccccc1,-0.5% (inactive),0.2,1.5% (inactive),-9.9% (inactive),-1.9% (inactive),-1.9% (inactive),-2.8% (inactive),-1.5% (inactive),-7.5% (active),,,,,,,,,10 nM (inactive),
CC[C@H](C)[C@H](N)C(=O)O,2.1% (inactive),4.3,-0.7% (inactive),-17.5% (inactive),27% (inactive),-0.4% (inactive),-13.2% (inactive),0.9% (inactive),-7.9% (inactive),,,,,,,,,10 nM (inactive),
CCN(CC)C(=O)Nc1ccc(OCC(O)CNC(C)(C)C)c(C(C)=O)c1 (stereo not drawn),-1.9% (inactive),-0.3,9.4% (inactive),0.3% (inactive),-7.8% (inactive),-4.8% (inactive),12% (inactive),4.9% (inactive),-3.6% (inactive),,,,,1.68 (inactive),0.098,,,,
CCOc1ccccc1C(N)=O,0.9% (inactive),1.6,-1.8% (inactive),-5.85% (inactive),-6.8% (inactive),1.9% (inactive),22.9% (inactive),31.4% (inactive),-1.45% (inactive),,,,,,,,,10 nM (inactive),
O=C(O)CCCCC(=O)O,0.3% (inactive),-0.9,-0.6% (inactive),-6.5% (inactive),-7.7% (inactive),1.4% (inactive),-4.8% (inactive),25% (inactive),11.8% (inactive),,,,,,,,,10 nM (inactive),
Cc1cccn2c(=O)c(-c3nnn[nH]3)cnc12,3% (inactive),1.7,-1.3% (inactive),2.1% (inactive),-6.7% (inactive),3.6% (inactive),13.5% (inactive),8.4% (inactive),-1.9% (inactive),,,,,0.721 (inactive),-0.0743,,,,
CCCCC(CC)COC(=O)c1ccccc1O (stereo not drawn),-0.1% (inactive),-0.3,-2% (inactive),9.8% (inactive),-7.3% (inactive),1.9% (inactive),2.2% (inactive),50.1% (active),14.3% (inactive),,,,,,,,,10 nM (inactive),
Clc1cc(Cl)c(OCC#CI)cc1Cl,62.3% (active),21.7,9.6% (inactive),93.8% (active),106% (active),-0.7% (inactive),92% (active),100% (active),98.1% (active),,,,,-0.965,8.41,,,,
N#Cc1cc(NC(=O)C(=O)O)c(Cl)c(NC(=O)C(=O)O)c1,3.5% (inactive),1.2,2.2% (inactive),-38.9% (inactive),-0.9% (inactive),-0.9% (inactive),-4.9% (inactive),25.7% (inactive),-16.9% (inactive),,,,,-0.414 (inactive),-0.697,,,,
CN(C)CCOC1=Cc2ccccc2Sc2ccc(Cl)cc21,31.6% (inactive),-1,14.5% (inactive),99.3% (active),89.3% (active),-2.6% (inactive),99% (active),102% (active),97.6% (active),,,,,0.153 (inactive),0.114,,,,
N[C@@H](Cc1ccc(O)cc1)C(=O)O,-2% (inactive),-0.2,3.9% (inactive),-7.6% (inactive),1% (inactive),3% (inactive),3.9% (inactive),-0.8% (inactive),-0.1% (inactive),,,,,,,,,10 nM (inactive),
CCCCC(O)c1ccccc1 (stereo not drawn),-0.9% (inactive),-0.8,-0.1% (inactive),-9.5% (inactive),-9.9% (inactive),-3.9% (inactive),5.3% (inactive),-5.1% (inactive),-6% (inactive),,,,,0.247 (inactive),0.0374,,,10 nM (inactive),
Cn1c(=O)c2c(ncn2CC(=O)O)n(C)c1=O,-0.1% (inactive),-1,0.95% (inactive),20.3% (inactive),-15.7% (inactive),-0.7% (inactive),12.3% (inactive),0.4% (inactive),-5.4% (inactive),,,,,0.592 (inactive),0.00475,,,,
CCOC(=O)[C@@](C)(N)Cc1ccc(O)c(O)c1,0.6% (inactive),-0.5,2.8% (inactive),37.5% (inactive),-1.8% (inactive),-2.3% (inactive),20% (inactive),65% (active),17.2% (inactive),,,,,-1.64 (inactive),-0.614,,,,92 AU (inactive)
COc1ccc(-n2nc(CCC(=O)N(C)O)cc2-c2ccc(Cl)cc2)cc1,0.6% (inactive),0.2,2.7% (inactive),91.8% (active),19.2% (inactive),9.1% (inactive),94.4% (active),130% (active),102% (active),,,,,,,,,10 nM (inactive),
